Screens: PubChem BioAssay, National Center for Advancing Translational Sciences (NCATS)
Shown are actives, neighbours in structure and some others; about 9.4% of the full set was active somewhere.
SMN2 splice enh = qHTS Assay for Enhancers of SMN2 Splice Variant Expression | AID 1458, 2008 | HEK293 SMN2-luciferase splicing reporter, luminescence, 30-36 h | Potency, µM (top dose mostly 46.1 µM), actives largely listed as activators | hit rate 2.8% among 210,000; also: nearly all actives have a fitted effect of over 55% in size
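HEK293 cells carry an SMN2 minigene-luciferase reporter in which exon 7 inclusion puts luciferase in frame. Cells were seeded at 2000 cells/well, attached for 10-12 hours, then exposed to compounds for 30-36 hours at 37C before ONE-Glo luminescence.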
NPC1 prom act = qHTS Assay for NPC1 Promoter Activators | Huh7 NPC1 promoter luciferase reporter, 24 h | AID 485313, 2010 | hit rate 2.4% among 320,000 | Potency, µM (top dose mostly 9.22 µM), actives largely listed as activators; also: nearly all actives have a fitted effect of over 60% in size
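Huh7 cells stably carrying NPC1 promoter–luciferase, plated in Opti-MEM with 10% FBS for 2 h, were exposed to compound in DMSO for 24 h at 37 °C; luciferase reagent was added for 10 min and luminescence read.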
FLuc modulator = qHTS profiling assay for firefly luciferase inhibitor/activator using purifed enzyme and Km concentrations of substrates (counterscreen for miR-21 project); AID 588342, 2011; Luciferin 4-monooxygenase (Photinus pyralis), P08659; hit rate 6.9% among 360,000; purified FLuc, Km substrates, luminescence inhibition; Potency, µM (titrated, usually from 57.5 µM), hits mostly inhibitors; also: nearly all actives have a fitted effect of over 55% in size
Target sequence (P08659 whole entry, looked up): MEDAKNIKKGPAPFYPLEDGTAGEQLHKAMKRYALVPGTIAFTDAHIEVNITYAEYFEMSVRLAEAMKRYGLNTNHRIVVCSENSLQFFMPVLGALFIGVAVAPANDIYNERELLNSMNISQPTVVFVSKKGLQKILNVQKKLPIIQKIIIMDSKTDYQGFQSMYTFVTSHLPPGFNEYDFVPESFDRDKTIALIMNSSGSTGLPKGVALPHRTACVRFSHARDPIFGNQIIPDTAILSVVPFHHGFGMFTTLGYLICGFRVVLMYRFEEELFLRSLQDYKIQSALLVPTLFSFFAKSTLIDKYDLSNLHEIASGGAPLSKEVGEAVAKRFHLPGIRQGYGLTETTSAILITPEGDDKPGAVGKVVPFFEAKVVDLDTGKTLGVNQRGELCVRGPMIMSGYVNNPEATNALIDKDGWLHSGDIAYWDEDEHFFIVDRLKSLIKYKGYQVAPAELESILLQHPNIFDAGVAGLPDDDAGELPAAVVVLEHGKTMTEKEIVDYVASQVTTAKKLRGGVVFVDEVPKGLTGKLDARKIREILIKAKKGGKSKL
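Purified P. pyralis luciferase (10nM final) with 10uM D-luciferin and 10uM ATP (Km levels) in 50mM Tris acetate pH 7.5, 10mM Mg acetate, 0.01% Tween-20, 0.05% BSA; qHTS 6-point titration, ~60 µM downward; luminescence read.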
ELG1 genotoxic = qHTS screen for small molecules that induce genotoxicity in human embryonic kidney (HEK293T) cells expressing luciferase-tagged ELG1; HEK293T ELG1-luciferase reporter, luminescence, 16 h; hit rate 1.3% among 330,000; Potency, µM (titrated, usually from 46 µM), actives largely listed as activators; also: nearly all actives have a fitted effect of over 60% in size
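Screening used a luciferase reporter fused to human ELG1 in HEK293T cells. Luminescence was read on a CCD plate imager after 16 hr exposure and 30 min ONE-Glo incubation.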
Rab9 prom act = qHTS Assay for Rab9 Promoter Activators; Huh7 Rab9 promoter-luciferase reporter, luminescence, 24 h; hit rate 2.8% among 320,000; Potency, µM (highest dose often 9.22 µM), usual class: activators; AID 485297, 2010; also: nearly all actives have a fitted effect of over 60% in size
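Luminescence read-out: Huh7 cells stably expressing Rab9-luciferase, treated 24 h with compound at 37 °C, then lysed with luciferase reagent for 10 min at ambient before reading.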
ELG1 repair inh = qHTS screen for small molecules that inhibit ELG1-dependent DNA repair in human embryonic kidney (HEK293T) cells expressing luciferase-tagged ELG1; HEK293T ELG1-luciferase reporter, luminescence, 16 h; DNA damage induced by 5-fluorouridine; Potency, µM (titrated, usually from 46.1 µM), most hits filed as inhibitors; hit rate 2.3% among 330,000; AID 504467, 2011; also: nearly all actives have a fitted effect of over 55% in size
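In this reporter screen, reduction of luminescence relative to DMSO vehicle indicated activity. Compounds and 5-fluorouridine were added together to 2,000 cells per well, incubated for 16 hr at 37 °C, then developed with ONE-Glo.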
Numbers stand for hits; n = inactive; u = inconclusive; x = no result shown; [ ] = dose if it differs, or a comment. Calls follow the shape of the dose curve; as a rule, active = well fitted curve in the direction sought with a large enough effect; inconclusive = small, poorly fitted or top-dose-only effect, or another doubt; inactive = no such curve, though single readings can be large; an effect the other way counts as inactive or inconclusive.

SMILES | SMN2 splice enh | NPC1 prom act | FLuc modulator | ELG1 genotoxic | Rab9 prom act | ELG1 repair inh
O=Cc1ccc(OCC(=O)N2CCc3ccccc32)c(Br)c1 | x | n | 7.6µM | u | n | u
O=C(Nc1ccc(Br)cc1)c1cc(-c2ccncc2)nc2ccccc12 | x | x | x | n | x | u
O=C(COc1cccnc1[N+](=O)[O-])N1N=C(c2ccc(Cl)cc2)CC1c1ccco1 (configuration not stated) | x | n | n | n | n | u
CCOc1ccc(/C=C2/SC(=S)N(C(C(=O)O)c3ccccc3)C2=O)cc1OCC (configuration not stated) | n | n | u | n | n | n
Cc1cccc(-n2c(SCC(=O)NCC3CCCO3)nc3ccccc3c2=O)c1C (configuration not stated) | x | n | n | n | n | n
Cc1ccc2nc(-c3ccc(NC(=S)NC4CC(C)(C)NC(C)(C)C4)cc3)sc2c1 | u | u | 11µM | u | u | u
COc1ccc(CCNC(=O)c2ccc(CN3CCC(Cc4ccccc4)CC3)cc2)cc1OC | n | n | n | n | n | n
Cc1nn(-c2ccccc2)c(Cl)c1/C=N/NC(N)=O | x | n | u | u | n | u
C(=C\c1nnc(-c2cccs2)o1)/c1ccccc1 | u | 2.51µM | 5.36µM | u | 2.51µM | u
CCNc1nc(Oc2ccc(C(=O)OC)cc2)nc(N(C)C)n1 | n | n | n | n | n | n
COc1ccc(C(=O)Nc2nc3ccc(S(C)(=O)=O)cc3s2)cc1 | n | n | u | n | n | n
Cc1ccc(C(=O)c2coc3ccc(OCC(=O)O)cc23)cc1 | u | n | 21.3µM | n | n | n
Cc1cc(C)c2c(N)c(C(=O)NC3CCCC3)sc2n1 | n | n | u | n | n | n
COCCN1Cc2cccc(C(=O)Nc3ccc(C)c(C)c3)c2C1=O | n | n | 7.57µM | n | n | n
Cc1ccc(-c2cnc(-c3ccccc3C(=O)O)o2)cc1 | x | u | 13µM | u | u | u
CC(=O)Nc1ccc(SCC(=O)c2cc(C)n(-c3ccccc3)c2C)cc1 | n | u | 5.4µM | u | 3.5µM | u
CC(=O)COc1nc2c(c(-c3ccco3)c1C#N)CCc1ccccc1-2 | x | n | n | n | n | 8.2µM
O=C(Nc1ccc(F)cc1F)c1noc2c1CCc1ccccc1-2 | 11µM | x | u | x | x | x
CCc1nc2ccc(C(=O)NCc3ccc(N(C)C)cc3)cc2nc1CC | x | x | n | x | x | x
Cc1ccccc1C(=O)Nc1ccc(C(=O)N/N=C/c2ccccn2)cc1 | x | n | n | n | n | n
Cc1ccc(NC(=O)c2ccc(NC(=O)N3CCSc4nc(C)cc(C)c43)cc2)c(Cl)c1 | x | x | n | x | x | x
O=S(=O)(c1ccc2[nH]c3c(c2c1)CCCCC3)N1CCN(c2cccc(Cl)c2)CC1 | x | x | n | x | x | x
COCCNC(=S)NC(=O)c1ccc(C(C)(C)C)cc1 | u | n | 13µM | u | u | u
CCCN(Cc1nnc(-c2ccccc2Cl)o1)C(=O)c1cc2ccccc2o1 | x | n | u | n | n | u
CCOC(=O)c1c(C)nc2sc(C(=O)Nc3ccc(OC)cc3)c(N)c2c1-c1ccc(OC)cc1 | n | n | n | n | n | u
SMILES | SMN2 splice enh | NPC1 prom act | FLuc modulator | ELG1 genotoxic | Rab9 prom act | ELG1 repair inh
COC(=O)[C@@H](NC(=O)N1CCc2nc(COc3ccccc3)c3c(c2C1)CO[C@@H](C)C3)C(C)C | n[9.22 µM] | x | x | x | x | x
CN(C)S(=O)(=O)c1ccc(C(=O)NCCOc2ccc(F)cc2)cc1 | n | n | u | 13µM | u | u
Cc1cccc(NC(=O)c2ccc(C(=O)Nc3cccc(C)c3)nc2)c1 | n | n | n | n | n | n
CCOc1ccc(NC(=O)CSc2ccc(-c3ccccn3)nn2)cc1 | x | n | n | n | n | u
Cc1cc2oc(C(=O)N(Cc3ccccc3)C3CCS(=O)(=O)C3)cc(=O)c2cc1C (configuration not stated) | n | x | n | x | x | x
C=CCn1c(N)c(C(=O)NCCC2=CCCCC2)sc1=S | 13µM | n | u | u | n | u
Cc1c(/C=N/NC(=O)CNc2ccccc2)c2ccccn2c1C(=O)c1ccncc1 | n | n | n | n | n | 18µM
C[N+](C)([O-])Cc1cc(-c2ccccc2)ccc1O | n[9.22 µM] | x | x | x | x | x
Cc1ccc(CCNC(=O)c2ccc(CSCc3ccc(C)cc3)o2)cc1 | x | x | n | x | x | x
COc1cccc(/C=C2\CCc3ccccc3C2=O)c1 | x | u | 0.15µM | 2.6µM | u | u
COc1ccc2oc(C(=O)Nc3nc(C)cs3)c(C)c2c1 | x | 2.5µM | 0.6µM | u | 5.6µM | u
CC1Oc2ccccc2N(CC(=O)NCc2ccccc2)C1=O (configuration not stated) | x | u | u | u | 4µM | u
COc1ccc2cc3c(N)nn(C(=O)c4cccc(F)c4)c3nc2c1 | x | n | n | n | n | n
CCOC(=O)c1cc(S(=O)(=O)Nc2ccccc2OCC)[nH]n1 | x | x | n | x | x | x
C=CCN=C1S/C(=C\N(C)C)C(=O)N1S(=O)(=O)c1ccc(C)cc1 | x | x | x | n | x | 2.06µM
O=C(NC(=S)Nc1nc2c(s1)CCCC2)c1ccccc1 | 2µM | 4µM | 3.4µM | 5.2µM | u | u
Cc1ccc(N2CC(NC(=O)CCc3ccccc3)CC2=O)cc1C (configuration not stated) | x | x | n | x | x | x
O=S(=O)(NCC1CCCO1)c1ccc(-c2ccc(Cl)cc2)cc1 (configuration not stated) | n | n | n | n | n | u
Cc1cc(N/C=C/C(=O)c2cccs2)ccc1F | 14µM | u | 0.95µM | 2.9µM | 4µM | u
O=C(OCc1ccccc1)c1ccc(-c2nnn(Cc3ccccc3F)n2)cc1 | n | x | n | x | x | x
C/C(=C\C(=O)c1ccc(Br)cc1)Nc1ccc(Cl)cc1 | x | n | 27µM | u | n | u
Cn1cccc/c1=N\c1cccc[n+]1C | x | n | n | n | n | 18µM
Cc1c(C(=O)Nc2nccs2)oc2ccc(F)cc12 | x | 3.55µM | u | n | 1.58µM | u
Cc1c(C(=O)Nc2ccc(-c3nnc4n3CCCCC4)cc2)oc2ccc(Br)cc12 | n | n | n | n | n | u
COc1ccc(Cl)cc1NC(=O)NCC1CCN(Cc2cc(C)ccc2C)CC1 | x | n | n | n | n | u
O=C(/C=C/c1ccccc1)OCC(=O)c1c[nH]c2ccccc12 | x | x | x | n | x | n
COC(=O)c1ccc(COc2ccc(C)cc2[N+](=O)[O-])o1 | x | u | 19µM | n | u | u
